Experimental data published in the supplement of paper PMC3334620.
The full ranking holds about 33,000 sequences; the median of “E-score (-0.5 to 0.5)” is about -8e-05, and the highest 2% start at about 0.23. What follows is part of a selection rich in the highest values, with near analogues and random picks from the rest.

biological target: T1, Nrg2 (UniProt P38082); test: PBM E-score (8-mer binding enrichment) (E-score (-0.5 to 0.5)); higher = stronger / more preferred TF binding; settings: protein concentration: 100 nM; construct: GST-full length
T1 sequence: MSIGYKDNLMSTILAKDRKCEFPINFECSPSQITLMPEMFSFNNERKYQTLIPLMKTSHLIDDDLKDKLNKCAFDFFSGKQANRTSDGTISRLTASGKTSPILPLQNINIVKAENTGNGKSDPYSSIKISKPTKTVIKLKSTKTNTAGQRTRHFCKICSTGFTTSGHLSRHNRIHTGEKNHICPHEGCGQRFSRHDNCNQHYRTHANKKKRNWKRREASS
How it was run: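 Yeast transcription factors, full-length or as DNA-binding domains, were expressed with a GST tag using PURExpress in vitro transcription/translation. At about 100-200 nM they were applied to universal all-10-mer Agilent arrays, double-stranded by primer extension on fresh or once-stripped slides. Fluorescent anti-GST detected bound protein, and masliner normalised the scans. E-scores for ungapped eight-base words, pooled with reverse complements, came from the Universal PBM Analysis Suite.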

Sequence | PBM E-score
AAACCATC | 0.103
GTGCCAAA | -0.0122
TTATTAAA | 0.196
AACCCGGG | 0.255
AGACCCAC | 0.0598
CGGAACCA | 0.294
CAGAGTAC | -0.112
ACCCTTGC | 0.268
CTTCGCGC | 0.232
ATATGGAC | 0.0806
GGTGAGAA | -0.0568
CCATGCCC | -0.111
ACTCGTTG | -0.109
ATGGCCTA | 0.00552
GTCCCCAC | -0.178
CAGATGCA | -0.158
AGTTTGGG | 0.0374
TATCCGGA | 0.112
CTAACCCA | -0.00624
ATCATAGG | -0.0259
ACGAAGAC | -0.135
ACCTGAGG | -0.134
AGCCAAAC | 0.121
AACGGATG | -0.00493
AACGCAGC | 0.253

Sequence | PBM E-score
CTACAGGC | -0.0785
GCTAAGAA | -0.103
GAATATTC | 0.24
CTCGGCAC | 0.0273
CTCATCAC | -0.0539
CCAGGGTC | 0.392
GGAACGCA | 0.0954
GTATCGAC | 0.123
CGCTACAG | -0.103
AAACAAAT | 0.235
CCTAACGA | -0.038
ATCGCATG | 0.188
CACCCTTA | 0.147
ATTATGCC | 0.115
AACCTTAG | -0.109
AACAAGTA | -0.0255
CACGGGCA | -0.102
CCTCGAAG | 0.0341
AGGGTTCC | 0.189
CGCTACTA | 0.234
GCAAGAAC | 0.188
GCTACCCA | -0.152
GAGCGACC | -0.168
ATGGCCCA | -0.0568
GACCGGAC | -0.168

Sequence | PBM E-score
GCCCTCAC | -0.177
CTCGATCC | -0.0858
CGTCACAA | 0.0516
CCATTCAC | 0.0939
CCGCCAAC | -0.126
ACCTACGG | -0.376
AGCCCTGA | 0.0189
CATCAATC | -0.0356
CTCACGCC | 0.0298
CATTAAAG | 0.119
AACCTGGG | -0.131
ATTGTTAA | 0.0152
AAATTGTT | 0.0684
AGTGATCA | 0.063
TCAACGGA | -0.0313
CAACCCTC | 0.0136
CATTTCCC | 0.201
ACAGTTTC | 0.259
CAGACCAA | 0.0347
CGGCCATA | -0.123
GCGACCAC | -0.0633
CTAAGGAA | 0.0506
GAGGCCGA | -0.0441
AGCGAAAC | 0.102
CCAAGATA | 0.00687

Sequence | PBM E-score
CCCGCATA | 0.168
CGCGGTTC | 0.0879
AAGAGAAG | -0.0556
ACTCGCGA | 0.273
GAATATAA | 0.12
CGCCCGAG | 0.117
AGAAACTG | 0.0813
ATGTCGAC | 0.254
CATATATA | 0.205
ATTTCGCA | 0.274
ACGCAGCT | 0.0108
AAGGGCCC | 0.347
ACGGCGCG | 0.214
CCCGACAA | 0.261
AACTACTG | 0.0512
ATATCAAG | 0.285
CCGTGGAA | -0.00678
TCACTACA | 0.24
CAAAACCA | 0.249
GTTGATGA | 0.0639
AAATTATG | 0.106
GCAGGGTA | 0.164
AGCCGAAG | -0.104
CAGGGTAG | 0.303
AGGACCCT | 0.369

Sequence | PBM E-score
AAGGGACT | 0.123
ATTTACTC | 0.271
GAACTAGA | 0.0203
AAATAGAT | 0.27
CGGCCTTA | 0.0601
ACCATCGC | 0.139
GGTCCAGA | 0.125
CCCAGTCG | -0.143
AATCAGGG | 0.0765
CGCAGAAA | 0.0592
AAGTAAGG | 0.159
CCAACGGA | -0.031
CGGGTCAA | -0.0478
AATCGAGG | 0.248
GTATGACA | -0.0684
GAAATATA | 0.256
AACTCGGC | 0.245
ATATATGA | 0.0746
AATCAACA | 0.239
AGCAGGGG | -0.182
TCTGACCA | 0.216
GAACCCAA | 0.0482
ATCAACCG | 0.0105
AATTAATA | 0.303
GCCCCTTA | 0.114

Sequence | PBM E-score
AGGGACAT | 0.301
AACTATCG | 0.0118
AACGATGA | 0.0545
GCATAATA | 0.201
ACCAACTC | -0.0268
AACCCTGC | 0.134
CAGTTTTC | 0.17
CGGTTTGC | -0.0375
ACGTCATC | -0.0886
AAGCGGAA | -0.0181
ACACGTCC | -0.254
AGCGCGCG | 0.274
CAGAGTCC | 0.0801
TACTGAAA | 0.242
CTAATTGA | 0.0446
ACAATACT | 0.241
CCGTCCGA | -0.257
CGGGTGCA | -0.0669
ATCCTGAA | 0.125
GAGATACC | 0.127
CAAGGGAG | -0.0764
TAAGCAAA | 0.0437
GGCGAGAA | 0.16
CAGGTTAA | -0.0788
CAGACGGC | -0.16

Sequence | PBM E-score
CAAGGGAC | 0.261
GTCCCTGA | 0.356
CAAATATA | 0.03
TGCGACAA | 0.0655
GCGCGCGA | 0.251
GGCGCAGA | -0.0307
GTATGGCA | 0.0816
ATCCCGCG | 0.294
CGCAACTA | 0.244
GGTTATGA | -0.0752
CTCATCCC | -0.234
GCTATCTA | -0.0754
CATCTCAC | -0.0644
CCCTGCAG | 0.26
ATCCCTCG | 0.0848
ACACAGGC | 0.0691
CGTGGGGA | 0.121
CCCCTGGA | 0.0369
ACTAGAGT | -0.204
GCCACAAA | 0.0838
CGTAGGAA | -0.0744
TCATTGAA | -0.122
